# In PubChem BioAssay (Tox21):
# Values joined by “and” are separate entries in the source; they are usually repeats but may differ in a detail not shown here. Equal entries are not always repeated. Records with an inconclusive call do not appear. A call without a number means that no potency is given here. Unmarked numbers belong to inactive results. Active and inactive are the calls of the source. Calls come from the whole dose curve; as a rule, active = well fitted activation curve with a large enough effect in the repeat runs; inconclusive = weak or mixed curves, or effect the other way; inactive = no such curve, though single readings can be large or run the other way.
# Experiment: qHTS assay to identify small molecule agonists of the retinoic acid receptor (RAR) signaling pathway (AID 1159553)
# Conditions: C3RL4 RARE luciferase reporter, agonist, 6 h; activation: at 73.3 µM (top of the series) unless noted
# From the text: National Center for Advancing Translational Sciences [NCATS] NIH Chemical Genomics Center [NCGC] U.S. Environmental Protection Agency [EPA] National Institutes of Environmental Health Sciences [NIEHS] National Toxicology Program [NTP] Assay overview: All-trans Retinoic acid (atRA) is the potent natural metabolite of retinol and plays an important role in normal embryonic development and maintenance of cellular phenotype in adult animals. atRA is the activating ligand for the retinoic acid receptors (RARs) which form heterodimers with retinoid X receptors (RXRs) on the retinoic acid response element (RARE). Through activation of the RAR/RXRs nuclear receptors, atRA regulates the transcription of a large number of protein-coding genes and regulatory RNAs. Intracellular levels of atRA are controlled by the retinol signaling pathway (RSP) that regulates the biosynthesis and catabolism of atRA to maintain physiological levels. Chemicals that interfere with the RSP can cause abnormal intracellular levels of atRA and therefore are potential developmental toxicants. To assess compounds for the potential adverse effect on embryonic development through interfering with retinol signaling, a cell-based RARE luciferase reporter gene assay was used. C3RL4 cell line (OARSA/CFSAN/FDA, Laurel, MD) was used to screen Tox21 10K compound library for identifying activators of the RSP.
# Assay Protocol Summary: C3RL4 cells were seeded at 1,000/well in 5 uL of assay medium into white solid 1,536-well tissue culture plates (Greiner Bio-One North America Inc. Monroe, NC) using a Multidrop Combi (Thermo Scientific, Waltham, MA) dispenser. After incubation at 37 C and 5% CO2 for an overnight, 23 nL of compounds dissolved in DMSO, positive control or DMSO only were transferred by a Pintool station (Kalypsys, San Diego, CA). After 6 hr incubation at 37 C and 5% CO2, 5 uL of Amplite Luciferase reagent (AAT Bioquest Inc. Sunnyvale, CA) was added to each assay plate using a Flying Reagent Dispenser (FRD) (Aurora Discovery, San Diego, CA). Luminescence was quantified on a ViewLux plate reader (PerkinElmer, Waltham, MA) after 30 min incubation at room temperature.
# Potency is the fitted concentration of half-maximal effect.
SMILES,Potency,activation
Cc1ccc(C(C)C)cc1,inactive,–
O=C1CCCCCCCCCCC1,inactive,–
C=CC(C)(C)C,inactive,–
CC(C)=CCC/C(C)=C/C=O,inactive,–
CN=C(NC#N)NCCSCc1nc[nH]c1C,inactive,–
Cc1cccc(C)c1[N+](=O)[O-],–,0.136%
COc1c(Cl)ccc(Cl)c1C(=O)O,inactive,–
Cc1ccc([N+](=O)[O-])cc1N,inactive,–
O=C1C(N(CO)C(=O)NCO)N(CO)C(=O)N1CO (stereo not given),inactive,–
CS(=O)(=O)c1ccc(Cl)cc1,inactive,–
CCOC(=O)CC(=O)OCC,inactive,–
C=C1C[C@]23C[C@@]1(O)CC[C@H]2[C@@]12C=C[C@H](O)[C@@](C)(C(=O)O1)[C@H]2[C@@H]3C(=O)O,inactive,–
O=C(O)C1=NN(c2ccc(S(=O)(=O)O)cc2)C(=O)C1,inactive,–
CCCCC(=O)O,–,-0.0394% [at 94.8 µM]
O=Cc1ccc(CO)o1,inactive,–
C=CC(=O)NCOCCCC,inactive,–
COc1cc(NC(=O)CC(C)=O)c(OC)cc1Cl,inactive,–
CC(=O)OCCC(C)C,inactive,–
CC(=O)OC/C=C(\C)CCC=C(C)C,inactive,–
CCCCCCCCCCCC(=O)N(C)CC(=O)O,inactive,–

SMILES,Potency,activation
O=C1OC(=O)c2c(Cl)c(Cl)c(Cl)c(Cl)c21,inactive,–
CC/C=C(\C(=O)N[C@@H]1C(=O)N2C(C(=O)OCOC(=O)C(C)(C)C)=C(COC(N)=O)CS[C@H]12)c1csc(N)n1,inactive,–
CCCCCCC(=O)O,inactive,–
NCCNCCNCCN,inactive,–
Cc1cc(C)cc(O)c1,–,0.02% [at 94.8 µM]
COc1ccc([C@@H]2CC(=O)c3c(O)cc(O[C@@H]4O[C@H](CO[C@@H]5O[C@@H](C)[C@H](O)[C@@H](O)[C@H]5O)[C@@H](O)[C@H](O)[C@H]4O)cc3O2)cc1OC,inactive,–
CCCOCC(C)O (stereo not given),inactive,–
COCN(COC)c1nc(N(COC)COC)nc(N(COC)COC)n1,inactive,–
CC(=O)c1nccs1,inactive,–
OCC(CO)(CO)CO,inactive,–
CC(=O)OC(C)(C)C1CC=C(C)CC1 (stereo not given),inactive,–
CCCCC(CC)COC(=O)c1ccc(C(=O)OCC(CC)CCCC)cc1 (stereo not given),inactive,–
COC(=O)/C=C\C(=O)OC,inactive,–
COc1ccccc1[N+](=O)[O-],inactive,–
CCOC(=O)c1ccc(O)cc1,–,2.77%
CCCCCC(C)=O,–,-0.999% [at 94.8 µM]
OB(O)O,inactive,–
O=C(Cl)c1ccc(C(=O)Cl)cc1,inactive,–
c1cnc2c(c1)ccc1cccnc12,2.19 µM (active) and 9.69 µM (active) and 2.73 µM (active),–
COc1c2ccoc2cc2oc(=O)ccc12,inactive,–
